Tests used:
Assay in all cases: DAPPL (digital affinity profiling via proximity ligation, sequencing); 10 mM Tris-HCl pH 7.5, 50 mM NaCl, 1 mM DTT, 4% glycerol, room temperature, 30 min; GST-TFs on glutathione beads, 16-mer random dsDNA library, 0.1% formaldehyde crosslink after washing; high values mean tight binding
FEV = molecular target: T1, FEV (Homo sapiens, UniProt Q99581 1-238); details: protein: recombinant; tags: N-terminal GST; dsDNA, one strand shown
T1 sequence: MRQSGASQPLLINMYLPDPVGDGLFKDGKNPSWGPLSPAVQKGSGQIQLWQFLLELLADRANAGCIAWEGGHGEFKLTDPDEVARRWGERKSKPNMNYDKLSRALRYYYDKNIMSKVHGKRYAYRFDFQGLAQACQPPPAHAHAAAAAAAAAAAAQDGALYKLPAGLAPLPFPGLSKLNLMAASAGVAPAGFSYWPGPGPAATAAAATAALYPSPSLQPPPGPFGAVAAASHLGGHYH
How it was run: (§1)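 Binding signal is each hexamer's read frequency for a factor divided by its frequency in the tag-only sample. The factors were GST-fused human transcription factors from yeast, captured on glutathione beads, DNA-barcoded and pooled with that sample. Pools were incubated with 200 nmole of a random double-stranded 16-mer DNA library in Tris/NaCl/DTT/glycerol buffer at room temperature for 30 min, then washed, crosslinked with 0.1% formaldehyde, proximity-ligated with BsaI/T4 ligase (1 h, 37 °C), PCR-amplified and sequenced on an Illumina NextSeq500.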

ETV5 = ETV5 (Homo sapiens, UniProt P41161 1-510); details: protein: recombinant; tags: N-terminal GST; dsDNA, one strand shown
Sequence of ETV5 (P41161 whole entry): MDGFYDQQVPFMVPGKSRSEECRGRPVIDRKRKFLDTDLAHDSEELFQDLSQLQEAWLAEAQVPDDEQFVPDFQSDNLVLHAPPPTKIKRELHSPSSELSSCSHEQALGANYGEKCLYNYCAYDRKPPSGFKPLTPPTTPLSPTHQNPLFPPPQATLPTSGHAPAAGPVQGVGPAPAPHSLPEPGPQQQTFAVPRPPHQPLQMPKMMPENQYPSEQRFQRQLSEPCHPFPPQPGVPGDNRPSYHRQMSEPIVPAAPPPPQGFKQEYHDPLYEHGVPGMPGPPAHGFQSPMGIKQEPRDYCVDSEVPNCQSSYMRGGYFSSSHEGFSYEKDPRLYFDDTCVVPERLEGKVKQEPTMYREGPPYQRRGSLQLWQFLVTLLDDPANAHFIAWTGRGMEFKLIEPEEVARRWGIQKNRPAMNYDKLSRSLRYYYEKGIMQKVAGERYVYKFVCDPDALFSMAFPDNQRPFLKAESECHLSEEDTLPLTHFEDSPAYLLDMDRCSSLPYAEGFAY
How it was run: as §1

HSF1 = HSF1 (Homo sapiens, UniProt Q00613 1-529); details: protein: recombinant; tags: N-terminal GST; chain copies: 3; dsDNA, one strand shown
Sequence of HSF1 (Q00613 whole entry): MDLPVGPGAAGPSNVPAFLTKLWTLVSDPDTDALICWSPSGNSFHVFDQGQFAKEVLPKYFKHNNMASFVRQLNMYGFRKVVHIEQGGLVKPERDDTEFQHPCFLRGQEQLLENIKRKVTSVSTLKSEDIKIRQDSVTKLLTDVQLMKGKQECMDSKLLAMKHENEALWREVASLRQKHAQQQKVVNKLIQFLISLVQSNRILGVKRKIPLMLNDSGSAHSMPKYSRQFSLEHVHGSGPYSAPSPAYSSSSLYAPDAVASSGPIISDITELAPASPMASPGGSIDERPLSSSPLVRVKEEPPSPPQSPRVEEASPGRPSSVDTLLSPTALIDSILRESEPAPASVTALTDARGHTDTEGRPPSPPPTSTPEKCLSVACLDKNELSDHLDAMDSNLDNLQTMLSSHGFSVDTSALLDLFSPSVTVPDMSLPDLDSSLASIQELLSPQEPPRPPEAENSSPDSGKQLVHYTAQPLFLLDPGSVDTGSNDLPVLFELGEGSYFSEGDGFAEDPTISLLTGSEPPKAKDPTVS
How it was run: as §1

SPIC = molecular target: T2, SPIC (Homo sapiens, UniProt Q8N5J4 1-248); details: protein: recombinant; tags: N-terminal GST; dsDNA, one strand shown
T2 sequence: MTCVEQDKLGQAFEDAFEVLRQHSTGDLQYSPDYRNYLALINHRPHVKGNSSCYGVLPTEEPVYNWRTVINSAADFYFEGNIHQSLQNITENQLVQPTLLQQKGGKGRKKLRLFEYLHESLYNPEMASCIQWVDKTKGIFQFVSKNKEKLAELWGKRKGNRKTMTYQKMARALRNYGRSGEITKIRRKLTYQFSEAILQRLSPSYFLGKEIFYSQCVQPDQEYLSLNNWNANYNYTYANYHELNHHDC
How it was run: as §1

ELF4 = ELF4 (Homo sapiens, UniProt Q99607 1-663); details: protein: recombinant; tags: N-terminal GST; dsDNA, one strand shown
Sequence of ELF4 (Q99607 whole entry): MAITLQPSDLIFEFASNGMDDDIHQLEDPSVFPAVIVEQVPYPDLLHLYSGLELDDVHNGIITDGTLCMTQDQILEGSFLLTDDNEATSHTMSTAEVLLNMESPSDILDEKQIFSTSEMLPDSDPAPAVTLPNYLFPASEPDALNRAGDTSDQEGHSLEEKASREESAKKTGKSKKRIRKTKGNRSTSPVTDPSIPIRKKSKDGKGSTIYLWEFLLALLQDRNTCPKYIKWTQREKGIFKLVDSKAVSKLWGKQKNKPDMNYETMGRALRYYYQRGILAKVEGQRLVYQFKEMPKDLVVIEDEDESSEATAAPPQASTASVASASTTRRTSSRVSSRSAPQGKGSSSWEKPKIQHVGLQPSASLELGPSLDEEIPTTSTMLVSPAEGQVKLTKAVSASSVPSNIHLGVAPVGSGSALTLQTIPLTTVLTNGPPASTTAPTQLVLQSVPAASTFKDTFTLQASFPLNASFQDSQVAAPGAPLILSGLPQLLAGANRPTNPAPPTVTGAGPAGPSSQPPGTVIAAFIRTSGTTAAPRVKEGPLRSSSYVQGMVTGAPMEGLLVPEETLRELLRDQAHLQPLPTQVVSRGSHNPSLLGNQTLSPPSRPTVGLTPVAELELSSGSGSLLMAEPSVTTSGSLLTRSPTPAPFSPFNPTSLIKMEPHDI
How it was run: as §1

ELK4 = molecular target: T3, ELK4 (Homo sapiens, UniProt P28324-2 1-405); details: protein: recombinant; tags: N-terminal GST; dsDNA, one strand shown
T3 sequence: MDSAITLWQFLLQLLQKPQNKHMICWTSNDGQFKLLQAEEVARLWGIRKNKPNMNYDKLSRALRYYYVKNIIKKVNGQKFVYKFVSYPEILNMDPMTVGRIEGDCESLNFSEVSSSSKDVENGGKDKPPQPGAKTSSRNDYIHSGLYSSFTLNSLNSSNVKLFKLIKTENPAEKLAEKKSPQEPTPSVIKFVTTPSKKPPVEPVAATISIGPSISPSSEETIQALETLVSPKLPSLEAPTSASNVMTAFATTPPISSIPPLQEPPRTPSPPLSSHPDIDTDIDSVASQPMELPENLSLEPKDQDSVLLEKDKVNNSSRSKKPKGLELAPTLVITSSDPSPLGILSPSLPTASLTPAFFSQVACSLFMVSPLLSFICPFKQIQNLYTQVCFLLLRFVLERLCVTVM
How it was run: as §1

ETV2 = molecular target: T4, ETV2 (Homo sapiens, UniProt O00321 1-342); details: protein: recombinant; tags: N-terminal GST; dsDNA, one strand shown
T4 sequence: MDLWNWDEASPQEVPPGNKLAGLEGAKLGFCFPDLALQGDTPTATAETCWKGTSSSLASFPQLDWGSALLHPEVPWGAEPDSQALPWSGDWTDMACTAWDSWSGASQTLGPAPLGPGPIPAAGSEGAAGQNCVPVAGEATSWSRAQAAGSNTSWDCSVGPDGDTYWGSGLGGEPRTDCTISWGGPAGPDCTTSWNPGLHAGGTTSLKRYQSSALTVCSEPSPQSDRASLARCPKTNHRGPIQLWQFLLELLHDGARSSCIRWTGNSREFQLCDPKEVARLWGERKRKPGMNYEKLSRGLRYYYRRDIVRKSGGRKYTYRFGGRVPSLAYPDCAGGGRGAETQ
How it was run: as §1

ELF3 = molecular target: T5, ELF3 (Homo sapiens, UniProt P78545 1-371); details: protein: recombinant; tags: N-terminal GST; dsDNA, one strand shown
T5 sequence: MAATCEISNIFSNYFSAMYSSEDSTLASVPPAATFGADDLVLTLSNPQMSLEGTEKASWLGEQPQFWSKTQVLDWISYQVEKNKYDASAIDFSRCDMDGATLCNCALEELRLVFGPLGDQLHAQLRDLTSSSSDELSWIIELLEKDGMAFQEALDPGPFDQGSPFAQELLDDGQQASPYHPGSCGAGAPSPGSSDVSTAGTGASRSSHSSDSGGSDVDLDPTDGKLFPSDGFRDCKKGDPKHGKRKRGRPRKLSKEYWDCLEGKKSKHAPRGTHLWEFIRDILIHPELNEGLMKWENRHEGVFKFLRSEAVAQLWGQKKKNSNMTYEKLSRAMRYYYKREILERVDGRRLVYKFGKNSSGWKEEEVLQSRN
How it was run: as §1

CRX = CRX (Homo sapiens, UniProt O43186 1-299); details: protein: recombinant; tags: N-terminal GST; dsDNA, one strand shown
Sequence of CRX (O43186 whole entry): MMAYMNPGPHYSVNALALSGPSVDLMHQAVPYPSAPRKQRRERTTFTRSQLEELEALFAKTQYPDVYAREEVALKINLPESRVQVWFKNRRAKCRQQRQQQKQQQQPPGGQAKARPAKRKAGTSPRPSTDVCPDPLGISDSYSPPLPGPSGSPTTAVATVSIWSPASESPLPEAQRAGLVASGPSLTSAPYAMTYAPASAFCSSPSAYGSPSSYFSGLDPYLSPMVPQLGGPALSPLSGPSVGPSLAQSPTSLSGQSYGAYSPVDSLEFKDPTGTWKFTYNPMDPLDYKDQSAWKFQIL
How it was run: as §1

ETV1 = ETV1 (Homo sapiens, UniProt P50549 1-477); details: protein: recombinant; tags: N-terminal GST; dsDNA, one strand shown
Sequence of ETV1 (P50549 whole entry): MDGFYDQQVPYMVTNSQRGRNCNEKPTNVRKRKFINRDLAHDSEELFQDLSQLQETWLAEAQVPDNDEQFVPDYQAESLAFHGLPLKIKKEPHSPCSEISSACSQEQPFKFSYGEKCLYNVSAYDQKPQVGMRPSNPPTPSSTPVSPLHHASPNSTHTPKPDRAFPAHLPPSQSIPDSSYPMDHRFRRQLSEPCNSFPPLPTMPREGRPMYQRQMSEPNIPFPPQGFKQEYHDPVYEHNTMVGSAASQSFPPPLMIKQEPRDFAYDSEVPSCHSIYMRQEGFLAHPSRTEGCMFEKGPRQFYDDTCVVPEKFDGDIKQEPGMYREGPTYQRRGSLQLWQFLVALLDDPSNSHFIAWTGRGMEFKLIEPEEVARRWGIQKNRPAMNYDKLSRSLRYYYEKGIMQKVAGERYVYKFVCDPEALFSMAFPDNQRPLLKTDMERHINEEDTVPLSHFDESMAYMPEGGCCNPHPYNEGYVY
How it was run: as §1

ERF = molecular target: T6, ERF (Homo sapiens, UniProt P50548 1-548); details: protein: recombinant; tags: N-terminal GST; dsDNA, one strand shown
T6 sequence: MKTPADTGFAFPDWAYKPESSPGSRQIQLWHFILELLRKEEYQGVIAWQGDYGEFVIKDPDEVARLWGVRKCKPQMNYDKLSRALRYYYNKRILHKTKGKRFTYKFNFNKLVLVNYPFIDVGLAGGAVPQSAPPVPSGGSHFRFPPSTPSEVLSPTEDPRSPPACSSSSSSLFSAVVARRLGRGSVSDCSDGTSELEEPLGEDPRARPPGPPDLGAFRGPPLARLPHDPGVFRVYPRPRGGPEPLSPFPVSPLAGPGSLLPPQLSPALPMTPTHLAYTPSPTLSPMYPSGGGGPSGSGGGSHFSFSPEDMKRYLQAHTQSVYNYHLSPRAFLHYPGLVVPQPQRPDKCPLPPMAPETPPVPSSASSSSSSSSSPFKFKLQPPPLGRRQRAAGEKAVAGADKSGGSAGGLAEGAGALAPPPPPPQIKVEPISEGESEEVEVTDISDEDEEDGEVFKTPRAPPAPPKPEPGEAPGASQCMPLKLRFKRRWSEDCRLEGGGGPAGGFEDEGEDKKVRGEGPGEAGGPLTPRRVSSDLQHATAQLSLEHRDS
How it was run: as §1

ETV3L = molecular target: T7, ETV3L (Homo sapiens, UniProt Q6ZN32 1-361); details: protein: recombinant; tags: N-terminal GST; dsDNA, one strand shown
T7 sequence: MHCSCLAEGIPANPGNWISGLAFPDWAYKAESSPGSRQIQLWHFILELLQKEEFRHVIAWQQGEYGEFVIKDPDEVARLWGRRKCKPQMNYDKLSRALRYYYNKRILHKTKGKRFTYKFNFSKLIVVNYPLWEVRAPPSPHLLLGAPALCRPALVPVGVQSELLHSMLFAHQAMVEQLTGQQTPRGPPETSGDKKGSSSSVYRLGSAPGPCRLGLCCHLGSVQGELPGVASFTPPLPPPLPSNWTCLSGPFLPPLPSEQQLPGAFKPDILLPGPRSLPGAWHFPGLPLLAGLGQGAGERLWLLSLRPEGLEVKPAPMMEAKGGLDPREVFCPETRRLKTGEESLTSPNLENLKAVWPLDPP
How it was run: as §1

ETS2 = molecular target: T8, ETS2 (Homo sapiens, UniProt P15036 1-469); details: protein: recombinant; tags: N-terminal GST; dsDNA, one strand shown
T8 sequence: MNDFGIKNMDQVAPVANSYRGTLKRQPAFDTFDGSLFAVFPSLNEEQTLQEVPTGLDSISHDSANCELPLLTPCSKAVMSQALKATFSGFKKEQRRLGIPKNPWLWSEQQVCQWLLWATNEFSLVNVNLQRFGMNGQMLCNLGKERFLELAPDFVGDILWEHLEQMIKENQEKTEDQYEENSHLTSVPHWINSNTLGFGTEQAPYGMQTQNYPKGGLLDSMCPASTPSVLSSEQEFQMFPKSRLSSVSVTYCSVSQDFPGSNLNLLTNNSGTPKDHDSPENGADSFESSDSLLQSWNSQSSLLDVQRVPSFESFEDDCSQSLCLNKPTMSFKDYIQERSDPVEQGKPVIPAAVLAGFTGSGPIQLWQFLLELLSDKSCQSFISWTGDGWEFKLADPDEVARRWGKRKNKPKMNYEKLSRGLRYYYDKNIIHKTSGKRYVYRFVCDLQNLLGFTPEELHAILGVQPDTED
How it was run: as §1

SPDEF = molecular target: T9, SPDEF (Homo sapiens, UniProt O95238 1-335); details: protein: recombinant; tags: N-terminal GST; dsDNA, one strand shown
T9 sequence: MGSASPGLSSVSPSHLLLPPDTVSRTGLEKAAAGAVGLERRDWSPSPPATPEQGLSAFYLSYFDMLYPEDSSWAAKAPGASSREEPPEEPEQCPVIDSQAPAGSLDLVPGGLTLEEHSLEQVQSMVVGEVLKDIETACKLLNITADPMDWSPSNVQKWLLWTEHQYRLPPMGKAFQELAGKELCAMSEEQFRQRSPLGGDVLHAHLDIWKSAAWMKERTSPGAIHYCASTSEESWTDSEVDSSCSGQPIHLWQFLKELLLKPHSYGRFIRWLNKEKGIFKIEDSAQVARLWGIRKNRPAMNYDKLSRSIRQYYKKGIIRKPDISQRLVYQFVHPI
How it was run: as §1

ETV7 = molecular target: T10, ETV7 (Homo sapiens, UniProt Q9Y603 1-341); details: protein: recombinant; tags: N-terminal GST; dsDNA, one strand shown
T10 sequence: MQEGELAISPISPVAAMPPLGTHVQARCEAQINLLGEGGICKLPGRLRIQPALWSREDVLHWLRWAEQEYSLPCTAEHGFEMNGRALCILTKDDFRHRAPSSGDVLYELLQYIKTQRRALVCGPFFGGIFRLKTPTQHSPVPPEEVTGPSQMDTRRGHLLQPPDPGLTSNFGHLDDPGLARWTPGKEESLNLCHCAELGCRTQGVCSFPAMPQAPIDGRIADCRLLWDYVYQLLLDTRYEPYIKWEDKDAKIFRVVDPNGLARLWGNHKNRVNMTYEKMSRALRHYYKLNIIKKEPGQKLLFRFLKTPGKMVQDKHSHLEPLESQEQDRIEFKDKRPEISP
How it was run: as §1

ELF5 = molecular target: T11, ELF5 (Homo sapiens, UniProt Q9UKW6-2 1-255); details: protein: recombinant; tags: N-terminal GST; dsDNA, one strand shown
T11 sequence: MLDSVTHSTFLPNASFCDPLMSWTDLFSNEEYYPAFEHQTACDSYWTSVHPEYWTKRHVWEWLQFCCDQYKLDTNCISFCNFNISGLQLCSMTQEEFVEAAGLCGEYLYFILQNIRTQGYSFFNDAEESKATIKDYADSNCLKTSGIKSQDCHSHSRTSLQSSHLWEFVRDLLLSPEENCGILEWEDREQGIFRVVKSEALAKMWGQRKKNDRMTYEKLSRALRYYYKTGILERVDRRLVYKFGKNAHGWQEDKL
How it was run: as §1

ETV3 = molecular target: T12, ETV3 (Homo sapiens, UniProt P41162-2 1-143); details: protein: recombinant; tags: N-terminal GST; dsDNA, one strand shown
T12 sequence: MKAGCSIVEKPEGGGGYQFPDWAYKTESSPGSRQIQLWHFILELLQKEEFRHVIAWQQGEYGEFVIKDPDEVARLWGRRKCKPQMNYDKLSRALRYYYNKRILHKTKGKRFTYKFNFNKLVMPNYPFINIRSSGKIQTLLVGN
How it was run: as §1

ETV6 = ETV6 (Homo sapiens, UniProt P41212 1-452); details: protein: recombinant; tags: N-terminal GST; dsDNA, one strand shown
Sequence of ETV6 (P41212 whole entry): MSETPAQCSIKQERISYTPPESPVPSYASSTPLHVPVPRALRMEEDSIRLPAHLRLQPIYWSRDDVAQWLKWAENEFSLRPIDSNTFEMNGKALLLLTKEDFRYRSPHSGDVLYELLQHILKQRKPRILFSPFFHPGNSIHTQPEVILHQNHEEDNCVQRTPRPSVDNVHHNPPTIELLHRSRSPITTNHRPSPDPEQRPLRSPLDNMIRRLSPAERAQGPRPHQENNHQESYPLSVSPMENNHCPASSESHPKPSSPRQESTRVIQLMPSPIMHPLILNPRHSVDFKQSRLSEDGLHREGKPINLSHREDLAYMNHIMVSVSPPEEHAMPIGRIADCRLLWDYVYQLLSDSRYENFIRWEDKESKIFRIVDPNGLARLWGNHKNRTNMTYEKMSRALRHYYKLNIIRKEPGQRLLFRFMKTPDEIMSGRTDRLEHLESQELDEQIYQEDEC
How it was run: as §1

## ATTAAC
FEV
  binding signal: 1.27 fold enrichment (6-mer frequency, TF over GST control)
ETV5
  binding signal: 1.27 fold enrichment (6-mer frequency, TF over GST control)
HSF1
  binding signal: 2.07 fold enrichment (6-mer frequency, TF over GST control)
SPIC
  binding signal: 1.3 fold enrichment (6-mer frequency, TF over GST control)
ELF4
  binding signal: 1.3 fold enrichment (6-mer frequency, TF over GST control)
ELK4
  binding signal: 1.25 fold enrichment (6-mer frequency, TF over GST control)
ETV2
  binding signal: 1.21 fold enrichment (6-mer frequency, TF over GST control)
ELF3
  binding signal: 1.29 fold enrichment (6-mer frequency, TF over GST control)
CRX
  binding signal: 3.36 fold enrichment (6-mer frequency, TF over GST control)
ETV1
  binding signal: 1.27 fold enrichment (6-mer frequency, TF over GST control)
ERF
  binding signal: 1.26 fold enrichment (6-mer frequency, TF over GST control)
ETV3L
  binding signal: 1.31 fold enrichment (6-mer frequency, TF over GST control)
ETS2
  binding signal: 1.27 fold enrichment (6-mer frequency, TF over GST control)
SPDEF
  binding signal: 1.26 fold enrichment (6-mer frequency, TF over GST control)
ETV7
  binding signal: 1.24 fold enrichment (6-mer frequency, TF over GST control)
ELF5
  binding signal: 1.23 fold enrichment (6-mer frequency, TF over GST control)
ETV3
  binding signal: 1.26 fold enrichment (6-mer frequency, TF over GST control)
ETV6
  binding signal: 1.22 fold enrichment (6-mer frequency, TF over GST control)

Reference: article PMC7862700, “An all-to-all approach to the identification of sequence-specific readers for epigenetic DNA modifications on cytosine”
